Source: PubChem BioAssay AID1259245 (Vanderbilt High Throughput Screening Facility, 2017)
Hit rate of the full screen: of about 40,000 compounds, about 1,400 (3.5%) were called active.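 The calls were made as follows: active = any of four per-well response measures lying three or more SD from its plate-wide compound average, in either direction; inactive = the rest, inconclusive results apart.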 The sample as a whole holds a higher share of actives than the screen did.

Target: Voltage-dependent calcium channel gamma-2 subunit (Mus musculus) + Glutamate receptor 2 (Rattus norvegicus) (UniProt O88602+P19491)
Experiment: AMPAR-TARP gamma-2 complex positive or negative modulation – cell-based, membrane potential dye, primary screen (AID 1259245)
Conditions: HEK293 GluA2+stargazin, membrane potential dye (FDSS), glutamate EC50, at 30 µM, hits were called plate by plate, in both directions; compound max-min signal: compound-alone response (agonism); glutamate slope, % of max: measured here: glutamate response slope, % max

Voltage-dependent calcium channel gamma-2 subunit (Mus musculus) + Glutamate receptor 2 (Rattus norvegicus), sequence (O88602 whole entry, looked up): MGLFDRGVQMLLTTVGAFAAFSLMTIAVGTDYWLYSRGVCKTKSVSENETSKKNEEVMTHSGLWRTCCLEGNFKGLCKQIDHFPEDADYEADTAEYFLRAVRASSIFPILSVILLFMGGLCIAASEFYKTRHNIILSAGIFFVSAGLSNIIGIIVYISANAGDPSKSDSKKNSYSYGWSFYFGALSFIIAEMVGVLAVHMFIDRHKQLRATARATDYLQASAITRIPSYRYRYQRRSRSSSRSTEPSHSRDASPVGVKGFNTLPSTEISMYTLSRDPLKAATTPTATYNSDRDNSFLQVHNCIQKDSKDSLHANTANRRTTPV
Voltage-dependent calcium channel gamma-2 subunit (Mus musculus) + Glutamate receptor 2 (Rattus norvegicus), sequence (P19491 whole entry, looked up): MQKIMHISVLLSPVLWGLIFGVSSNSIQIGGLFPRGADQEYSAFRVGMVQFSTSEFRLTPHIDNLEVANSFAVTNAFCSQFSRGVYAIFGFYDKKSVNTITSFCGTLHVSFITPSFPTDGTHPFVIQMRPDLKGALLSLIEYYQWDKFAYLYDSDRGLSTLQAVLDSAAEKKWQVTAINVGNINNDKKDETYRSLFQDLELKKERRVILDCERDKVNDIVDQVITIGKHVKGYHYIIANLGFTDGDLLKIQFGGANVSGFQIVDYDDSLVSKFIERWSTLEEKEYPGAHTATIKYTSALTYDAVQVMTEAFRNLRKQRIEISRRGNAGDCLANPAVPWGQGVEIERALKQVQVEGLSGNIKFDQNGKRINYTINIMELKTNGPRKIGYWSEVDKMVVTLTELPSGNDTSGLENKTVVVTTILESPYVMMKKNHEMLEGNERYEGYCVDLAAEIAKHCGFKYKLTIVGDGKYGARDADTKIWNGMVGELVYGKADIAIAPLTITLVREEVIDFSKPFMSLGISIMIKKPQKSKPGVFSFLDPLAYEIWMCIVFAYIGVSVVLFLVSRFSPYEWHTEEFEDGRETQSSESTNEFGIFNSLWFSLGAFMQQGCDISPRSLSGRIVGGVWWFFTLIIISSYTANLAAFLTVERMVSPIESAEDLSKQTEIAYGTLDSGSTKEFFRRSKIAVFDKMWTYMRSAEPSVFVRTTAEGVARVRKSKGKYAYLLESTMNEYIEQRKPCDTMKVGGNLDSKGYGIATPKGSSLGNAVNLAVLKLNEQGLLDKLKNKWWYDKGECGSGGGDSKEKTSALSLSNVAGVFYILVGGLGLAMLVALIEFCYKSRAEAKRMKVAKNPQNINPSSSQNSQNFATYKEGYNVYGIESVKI

Row | Compound | compound max-min signal | glutamate response, % of max | glutamate slope, % of max [%]
1 | COc1ccc(CCNC(=O)CCc2sc(C)nc2-c2cccs2)cc1 | 0.0606 | 19.1% (inactive) | 37.1
2 | Cc1cc(C)c2c(n1)sc1c(=O)n(CC(=O)Nc3ccc(F)cc3F)cnc12 | 0.126 | 45.2% (inactive) | 70.3
3 | CC1CCN(CC(O)COc2ccc(C(=O)c3ccccc3)cc2)CC1 (stereo not given) | 0.0506 | 53.3% (inactive) | 82.1
4 | Cn1nc(NC(=O)/C=C\c2ccc3c(c2)OCO3)c2c1NC(=O)CC2c1ccco1 (stereo not given) | 0.119 | 38.8% (inactive) | 66.5
5 | O=C(NNC(=O)c1ccc(=O)n(Cc2ccccc2)c1)c1ccc(F)c(F)c1 | 0.0736 | 29.9% (inactive) | 51.5
6 | O=C(Nc1cccc(N2CCCS2(=O)=O)c1)c1cccc(F)c1 | 0.0432 | 21.4% (inactive) | 45.7
7 | Cc1cnc2c(c1SCc1ccc([N+](=O)[O-])cc1)c(=O)n(C)c(=O)n2C | 0.158 | 47.1% (active) | 69.5
8 | Cc1nc(-c2cccs2)c(CCC(=O)NCc2ccc3c(c2)OCO3)s1 | 0.114 | 10.6% (active) | 25.8
9 | COc1cccc2sc(N(Cc3ccco3)C(=O)CSCc3ccccc3)nc12 | 0.0832 | 31.9% (inactive) | 54.9
10 | NS(=O)(=O)c1ccc(CNC(=O)Cc2csc(Nc3cccc(Cl)c3)n2)cc1 | 0.171 | 32.8% (inactive) | 56.3
11 | Cc1ccc(NC(=O)CSC2=NC(C)(C)N=C2c2ccccc2)c(C)c1 | 0.112 | 41.7% (inactive) | 61.7
12 | COC(=O)c1ccc(NC(=O)Cn2c(=O)n(C(C)C)c(=O)c3nscc32)cc1 | 0.116 | 34.2% (inactive) | 56.9
13 | CC(=O)N1CC(C(=O)Nc2cccc3nsnc23)C1 | 0.0775 | 30.1% (inactive) | 49.8
14 | Cn1c(=O)c2c(ncn2CCc2ccccc2)n(C)c1=O | 0.12 | 41.9% (inactive) | 67.6
15 | CN(C)C(=O)N1CCN(S(=O)(=O)c2ccc(F)cc2)CC1 | 0.11 | 30.6% (inactive) | 58.2
16 | Cn1cccc1C(O)CNC(=O)C1(c2ccccc2)CCOCC1 (stereo not given) | 0.0879 | 49.3% (inactive) | 62.9
17 | COc1ccc(OC)c(-c2ccc(=O)n(CC(=O)N3CCOCC3)n2)c1 | 0.0773 | 62.3% (inactive) | 97.9
18 | CCOc1ccccc1NC(=O)Cn1nc(-c2cc(C)c(C)cc2C)ccc1=O | 0.0944 | 64% (inactive) | 97.5
19 | O=C(NCc1ccsc1)c1c(F)cccc1F | 0.0794 | 28.8% (inactive) | 48.6
20 | CCOc1ccc(C)cc1S(=O)(=O)Nc1cc(Cl)ccc1O | 0.184 | 20.5% (inactive) | 42.7
21 | COc1cc(NC(=O)CSC2=NC3(CCCC3)N=C2c2ccccc2)cc(OC)c1 | 0.0812 | 57.8% (active) | 80.4
22 | CCOc1ccc(S(=O)(=O)NCC(O)c2ccsc2)cc1F (stereo not given) | 0.128 | 48.1% (inactive) | 69
23 | COc1ccc(-n2nnc3c(N4CCN(C(=O)C(C)Oc5ccccc5)CC4)ncnc32)cc1 (stereo not given) | 0.0918 | 83.4% (active) | 124

Row | Compound | compound max-min signal | glutamate response, % of max | glutamate slope, % of max [%]
24 | O=C(Nc1ccc2c(c1)OCO2)c1ccc(S(=O)(=O)N2CCCCCC2)cc1 | 0.123 | 36.1% (inactive) | 60.4
25 | CC(C)(C)n1ncc2c(=O)n(NC(=O)Cc3ccc([N+](=O)[O-])cc3)cnc21 | 0.0341 | 22.1% (inactive) | 47.4
26 | O=C(CCn1ccc(=O)[nH]c1=O)N1CCN(c2ccc(-c3ccccn3)nn2)CC1 | 0.117 | 16.7% (inactive) | 21.1
27 | Cc1ccc(NC(=O)c2ccc(S(=O)(=O)N3CCCC3)cc2)c(C(=O)c2ccccc2)c1 | 0.117 | 44% (inactive) | 65.3
28 | COc1cc(NS(=O)(=O)c2ccccc2F)ccc1N1CCCCC1=O | 0.0504 | 15.5% (inactive) | 35.3
29 | COc1ccc(Cl)cc1NC(=O)Nc1cc(N2CCCS2(=O)=O)ccc1C | 0.0964 | 36.6% (inactive) | 48.9
30 | CCOC(=O)N1CCN(/C=C(\C#N)C(=O)Nc2ccccc2)CC1 | 0.158 | 47.6% (inactive) | 78
31 | CCc1ccc(S(=O)(=O)N2CCN(c3ccc(Nc4cccc(C)n4)nn3)CC2)cc1 | 0.366 | 22.6% (active) | 37.7
32 | CC(=O)N1CCN(c2ccnc3c2c(=O)n(CC(=O)NCC2CCCO2)c(=O)n3C)CC1 (stereo not given) | 0.0945 | 51% (inactive) | 78.2
33 | COCCCn1c(C(=O)Nc2cccnc2)cc2c(=O)n(C)c(=O)n(C)c21 | 0.306 | 24.6% (active) | 44.9
34 | CCSc1nnc(-c2ccc(C)cc2)n1-c1ccccc1 | 0.0317 | 0.366% (inactive) | -1.02
35 | COc1ccc(N2CCN(CCNS(=O)(=O)c3ccc(Cl)s3)CC2)cc1 | 0.131 | 37.9% (inactive) | 47.8
36 | COc1ccc(S(=O)(=O)Nc2ccc(N3CCCCS3(=O)=O)cc2)cc1F | 0.0701 | 25.7% (inactive) | 44.9
37 | CSc1ccc(CC(=O)Nc2nc(-c3nc4ccccc4s3)cs2)cc1 | 0.102 | 33% (inactive) | 57.3
38 | O=C(NCCn1ncc2c(N3CCOCC3)ncnc21)c1ccc2c(c1)OCO2 | 0.0657 | 28.9% (inactive) | 49.6
39 | O=C(CCc1ccccc1)NCC1CCN(Cc2ccsc2)CC1 | 0.0535 | 10.8% (active) | 27.6
40 | COc1ccc2sc(N(CC3CCCO3)C(=O)C3CCCC3)nc2c1 (stereo not given) | 0.117 | 20% (inactive) | 33.1
41 | Cc1ccc2cc(CNc3ccccc3)c(=O)n(CC(=O)Nc3ccccc3C)c2c1 | 0.0993 | 29.6% (inactive) | 44.3
42 | O=C(Nc1c2c(nn1-c1ccc(F)cc1)CSC2)C(=O)N1CCCCCC1 | 0.071 | 32% (active) | 43.4
43 | COc1ccc2c(=O)c(Oc3ccc(C(=O)N4CCN(c5ccccn5)CC4)cc3)c(C)oc2c1 | 0.0327 | 28.3% (active) | 56.7
44 | CCOC(=O)CNC(=O)C(=O)c1c(C)[nH]c2ccccc12 | 0.14 | 51.3% (inactive) | 67.4
45 | CCOc1ccc(CC(=O)Nc2nn(C)c3c2C(C)CC(=O)N3)cc1 (stereo not given) | 0.129 | 42.6% (inactive) | 64.1
